FAK blocker: inhibitors of human focal adhesion kinase. inhibition, %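 (tested at 7 µM)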. 97,000 compounds, 0.84% hits. Q05397. biochemical FAK kinase activity assay; in the data active = inhibition above about 19%;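 also: 0% = DMSO and 100% = reference compound high control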
Pyk2 oligo antag: antagonists of human Pyk2 oligomerization. Q14289. Q293 cells, Pyk2 FERM NanoBiT luminescence; stronger effect = lower value. z-score (the deposit names both 25 µM and 10 µM). 99,000 compounds, 0.83% hits. AID 1347419;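 active = Z-score of -3 or lower, scaled per plate to the spread of control and sample wells; inactive = z-score above -3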;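 also: negative z-score means lost luminescence so less FERM oligomerization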
Target sequence (Q14289 whole entry, looked up): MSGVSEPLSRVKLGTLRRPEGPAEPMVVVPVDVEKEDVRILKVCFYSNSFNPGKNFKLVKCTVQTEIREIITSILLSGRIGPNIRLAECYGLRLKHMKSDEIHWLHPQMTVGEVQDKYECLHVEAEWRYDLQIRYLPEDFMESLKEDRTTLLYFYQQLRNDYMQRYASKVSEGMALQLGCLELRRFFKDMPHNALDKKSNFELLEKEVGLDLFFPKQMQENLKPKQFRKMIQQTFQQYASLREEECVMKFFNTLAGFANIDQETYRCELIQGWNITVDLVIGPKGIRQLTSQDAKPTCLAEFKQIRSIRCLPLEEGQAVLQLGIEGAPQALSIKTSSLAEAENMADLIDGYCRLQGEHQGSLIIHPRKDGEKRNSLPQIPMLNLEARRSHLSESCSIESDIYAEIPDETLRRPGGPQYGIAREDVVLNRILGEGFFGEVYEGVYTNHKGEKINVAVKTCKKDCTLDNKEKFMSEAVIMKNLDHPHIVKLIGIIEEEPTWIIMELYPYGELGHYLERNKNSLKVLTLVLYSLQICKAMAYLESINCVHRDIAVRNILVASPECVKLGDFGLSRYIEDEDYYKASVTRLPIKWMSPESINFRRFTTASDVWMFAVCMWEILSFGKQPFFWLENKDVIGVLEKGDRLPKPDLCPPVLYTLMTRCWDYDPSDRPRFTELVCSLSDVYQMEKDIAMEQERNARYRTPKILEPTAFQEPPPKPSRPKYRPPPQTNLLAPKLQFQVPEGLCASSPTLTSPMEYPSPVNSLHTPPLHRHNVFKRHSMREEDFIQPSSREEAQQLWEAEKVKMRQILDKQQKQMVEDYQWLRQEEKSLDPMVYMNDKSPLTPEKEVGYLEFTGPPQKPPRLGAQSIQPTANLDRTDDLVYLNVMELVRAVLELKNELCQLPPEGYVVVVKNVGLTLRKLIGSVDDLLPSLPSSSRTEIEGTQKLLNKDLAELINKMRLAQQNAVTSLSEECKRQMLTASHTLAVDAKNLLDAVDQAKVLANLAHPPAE
D1 mod: allosteric modulators of human D1 dopamine receptor; P21728; HEK293 D1, CRE-luciferase, dopamine EC30 potentiation; actives deviate in either direction; B-score at 10 µM; 58,000 compounds, 5.9% hits;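 active = luminescence count or its row- and column-corrected plate score outside the 99.7% band of the plate's sample wells, on either side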
CD11b adhes inh: inhibitors of human CD11b/CD18 binding to fibrinogen; K562 CD11b/CD18 adhesion to fibrinogen, ATPlite luminescence; Mn2+ added to activate the integrin; inhibition, % at 10 µM; AID 1497; 93,000 compounds, 0.54% hits;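 active = primary inhibition of 50% or more at 10 µM, then 40% or more on retest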
Mac1 fbg enh: increases human CD11b/CD18 adhesion to fibrinogen | K562 CD11b/CD18 adhesion to fibrinogen, ATPlite luminescence | activation, % at 10 µM | 93,000 compounds, 0.07% hits;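 active = 10 µM primary screen giving 50% or more activity, confirmed by 40% or more on retest at that dose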
DAT uptake mod: human DAT dopamine uptake with cocaine, either direction; Q01959; LLC-PK1 hDAT cells, [14C]-dopamine uptake with cocaine IC80; actives deviate in either direction; B-score at 10 µM; 110,000 compounds, 1.3% hits; AID 449768;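 active = Z score or B-score, a plate-position-corrected score, falls beyond the plate's 99.7% confidence bounds, in either direction; inactive = both scores lie inside the 99.7% bounds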;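 also: scored against the spread of the other compound wells on the same plate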
* marks the source's active call; other numbers are inactive results; . = no result given. This excerpt belongs to a sample that is enriched for hits.

SMILES	FAK blocker	Pyk2 oligo antag	D1 mod	CD11b adhes inh	Mac1 fbg enh	DAT uptake mod
O=C(CSc1nnc(-c2ccco2)n1Cc1ccccc1)c1ccccc1	-0.7	-0.29	0.757	3.4	0.5	3.44*
COc1ccc(/C=N/Nc2nncc3ccccc23)cc1	.	.	.	94.9*	-10.4	.
COCOc1ccc(C=O)cc1OCOC	.	.	.	.	.	0.376
O=C(Oc1cc2oc(=O)c3c(c2cc1Cl)CCCC3)c1ccco1	-0.6	1.37	1.02	.	.	0.264
CCOC(=O)C(=CNc1ccc(C)cc1C)C(=O)OCC	-2.9	-3.16*	.	3.2	-2.4	2.68
Cc1ccc2c(c1)[nH]c1c(N3CCN(Cc4ccccc4)CC3)ncnc12	14.7	-2.75	-3.89	43.2	-1.0	1.11
CCC(C)(C(=O)Nc1ccc2c(c1)OCCO2)N(C(C)=O)c1ccc(C(N)=O)cc1 (configuration not stated)	-4.1	-0.02	-0.134	.	.	-2.84*
CC(C)(C)c1ccc(C(=O)Nc2cnccn2)cc1	2.5	-0.17	-3.39*	-8.8	-4.4	-0.51
O=C(Nc1nc2ccccc2n1CCOc1ccccc1)c1ccco1	1.1	-1.55	0.0327	8.3	-1.3	2.28*
CCCCC(=O)Nc1cccc(-c2nnc(-c3ccccc3)o2)c1	-0.6	-1.6	0.0785	-1.7	4.5	2.81*
Cc1sc2ncnc(N(C)Cc3cccs3)c2c1C	0.6	-0.53	.	33.6	0.5	0.341
O=c1c2ccccc2nc(-c2ccccc2)n1CCN1CCOCC1	3.0	0.05	.	9.8	-3.4	-1.49
CCC(C)c1ccc(OCCCCN2CCOCC2)cc1 (configuration not stated)	0.4	0.01	.	-25.2	-0.3	0.209
c1ccc(Cn2c(-c3cccs3)nc3nc4ccccc4nc32)cc1	1.5	.	3.35	-11.3	0.8	-1
N#Cc1c(N)sc(=S)c2c1CCCCC2	3.2	-0.01	.	-43.0	-1.2	-0.353
Cc1cc(C)n2nc(-c3sccc3-n3c(C)ccc3C)cc2n1	2.1	-0.49	.	-5.7	0.4	1.04
Nc1nc2ccccc2nc1N	.	-0.25	-0.337	-4.9	-1.6	-8*
CN(C)/C=C(/C#N)C(=O)c1cccc(Oc2ccc(C(C)(C)C)cc2)c1	-0.3	-1.56	.	82.4*	-7.5	0.242
CCOC(=O)c1cnn(-c2nc(SC)nc3sc4c(c23)CCCC4)c1N	-2.3	-0.79	.	4.5	-4.1	-0.0676
COC(=O)c1sccc1NC(=O)c1cc(-c2ccc(C)cc2C)nc2ccccc12	-2.8	-0.33	.	.	.	-0.873
Cc1ccc(NC(=O)C2CCCN2S(=O)(=O)c2ccc(F)cc2)c(C)c1 (configuration not stated)	-1.1	0.69	0.00198	-10.3	-0.7	0.302
COc1ccc2c(c1)c(CC(=O)O)c(C)n2C(=O)c1ccc(Cl)cc1	.	.	0.241	.	.	4.13*
CCOc1ccc(Br)cc1C1NC(=O)c2c(sc3c2CCN(C)C3)N1 (configuration not stated)	.	.	-4.6*	.	.	.
COc1ccc(Br)cc1C1NC(=O)c2c(sc3c2CCN(C)C3)N1 (configuration not stated)	.	1.27	-0.055	-5.2	4.3	.
COc1ccc(CC(=O)N2CC3(C)CC2CC(C)(C)C3)cc1 (configuration not stated)	-1.2	-0.27	.	6.5	1.0	-0.0197
SMILES	FAK blocker	Pyk2 oligo antag	D1 mod	CD11b adhes inh	Mac1 fbg enh	DAT uptake mod
C=CCOC(=O)C1=C(C)NC(SC)=C(C#N)C1c1cccs1 (configuration not stated)	-2.7	-2.35	.	.	.	-0.865
O=C(NCc1ccco1)C(c1cccs1)N(Cc1ccccc1)C(=O)Cn1nnc2ccccc21 (configuration not stated)	-2.3	-3.28*	-0.47	-3.6	0.8	-0.687
CC/C(=N\OC(=O)c1ccc(OC(C)C)cc1)c1ccc(C)cc1	2.1	0.94	.	80.3*	-6.8	.
c1ccc(-c2nc3c(ccc4ccccc43)[nH]2)nc1	0.3	-1.24	.	.	.	4.12*
CCN1CCCC1CNC(=O)c1ccc(CS(=O)(=O)c2ccccc2C)o1 (configuration not stated)	.	-0.29	-0.0998	10.7	-1.5	-0.496
O=C1NCCCC2c3c(cc(Br)c(O)c3Br)OC12N1CCOCC1 (configuration not stated)	-4.5	0.58	0.0617	8.3	1.2	1.35
O=C(O)CCn1nnc(-c2cccs2)n1	-1.3	0.97	0.104	16.2	-1.1	0.488
COCCn1c(C)cc(C(=O)CSc2nnc3ccccn23)c1C	-5.4	.	-7.25*	-2.8	-4.9	0.000571
Cc1ccc(N2C(=O)c3ccccc3C2O)nc1 (configuration not stated)	.	.	-6.69*	16.6	-0.3	.
Cc1ccc(-c2cc(C(=O)N/N=C/c3c(C)nn(-c4ccccc4)c3C)[nH]n2)cc1	0.7	-3.05*	.	17.5	-2.2	.
CCOC(=O)N1CCN(C(=O)CN(c2ccc(OCc3ccccc3)cc2)S(C)(=O)=O)CC1	1.3	0.64	0.0908	1.2	6.1	0.223
Cc1ccc(NCc2nc3ccccc3n2C)cc1	-3.1	-0.46	-4.06*	-1.9	1.8	-1.28
O=S(=O)(c1ccc(Nc2ccc(-c3ccc4c(c3)OCCO4)nn2)cc1)N1CCCC1	-0.7	-1.83	.	26.2	-2.5	-0.824
COc1cc(C2C(C#N)=C(N)Oc3cc(C)oc(=O)c32)ccc1OC(=O)N1CCOCC1 (configuration not stated)	.	-0.57	-3.72*	-3.6	1.2	1.03
COC(=O)C1=CN(C(C)C)C=C(C(=O)OC)C1c1cccc(OC)c1	0.9	-1.94	.	-7.2	3.8	.
COc1ccc(-c2cc(C(=O)O)c3c(C)nn(-c4ccccn4)c3n2)cc1	-4.8	.	.	.	.	.
Cc1ccccc1Nc1nc(CSc2nnnn2-c2ccccc2)cs1	-0.3	-0.16	.	-17.5	6.2	-7.97*
Oc1ccccc1N=Nc1nc(-c2ccccc2)c(-c2ccccc2)[nH]1	5.4	-3.76*	.	-0.2	-3.8	-0.955
Cc1ccc(C(=O)c2ccc(N3CCOCC3)c(F)c2)cc1	-0.2	1.24	.	.	.	4.45*
CCn1cc(C2=NC(C(C)C)CO2)c2ccccc21 (configuration not stated)	.	.	-1.52	4.6	5.6	1.35
Cc1cc(C(=O)CN2C(=O)c3ccccc3S2(=O)=O)c(C)n1CC1CCCO1 (configuration not stated)	.	0.35	-5.74*	18.1	6.1	0.627
O=C(Oc1cc2oc(=O)c3c(c2cc1Cl)CCCC3)c1cccs1	.	.	.	53.0*	-1.1	.
c1nc(N2CCCCCC2)c2[nH]cnc2n1	.	.	1.02	2.0	-3.6	-0.0607
CCO[C@H]1OC(C(N)=O)=C[C@@H](C2CC2)[C@@H]1CCCO	.	.	.	.	.	-0.995
CC(C)(C)C1=Nn2c(nnc2-c2n[nH]c3c2CCC3)SC1	3.6	0.47	0.811	4.8	6.5	0.0415
COc1ccc(C2CC(c3ccccc3)n3nc(NC(=O)c4cccs4)nc3N2)cc1 (configuration not stated)	0.0	-2.88	-0.534	6.4	-4.9	.
Cc1cccc(NC(=O)Nc2ccc(C#N)cc2)n1	.	.	-5.19*	8.1	19.8	-0.241
